Sfp inh: blocks B. subtilis Sfp PPTase activity; Biochemical Sfp PPTase activity, qHTS; Potency, µM, inactives show largest response in the series, negative = inhibition, usual class: inhibitors; 310,000 tested, 3.5% active;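 further: the enzyme is Sfp with the accession as filed and its product quenches rhodamine fluorescence; 0% = enzyme reaction without inhibitor and -100% = no enzyme wells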
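Sfp 15 nM + cpd, 15 min RT; start w/ rhodamine-CoA 5 uM, BHQ-2-YbbR 12.5 uM (final); 50 mM Hepes pH 7.6, 10 mM MgCl2, 0.01% NP-40, 0.01% BSA; read 525/598 nm at 0 and 30 min.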
Glioma ERSR ind: ER stress response induction in glioma; U87-MG GRP78 promoter luciferase reporter, 16 h; Potency, µM, inactives show at the highest dose activation, most hits filed as activators; 420,000 tested, 0.02% active; further: series mostly up to about 76 µM; % of control where 0% means no effect; nearly all actives have a fitted effect of over 35% in size
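ERSR induction read as luciferase luminescence (Bright-Glo, 10 min at room temperature) in stably transfected human U87-MG glioma cells exposed to compounds for 16 h, using GRP78 as sensor.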
ALOX12 inh: ALOX12 (human) lipoxygenase inhibition; P18054; purified 12hLO, xylenol orange hydroperoxide absorbance; Potency, µM (series often up to 108 µM), for inactives: top-dose activity change, negative = inhibition, usual class: inhibitors; 580,000 tested, 1.1% active; AID 1671190; further: on the % scale 0 is the no-effect control and ±100 the full control effect
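Purified human 12hLO at 150 nM in 25 mM Hepes, 0.01% Triton X-100, pH 7.0, preincubated 15 min at room temperature with compound. Reaction started with 40 uM arachidonic acid, 30 min at room temperature. Hydroperoxide measured by Fe-xylenol orange, 573/405 nm absorbance ratio.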
G9a block: blocks human histone lysine methyltransferase G9a | Q96KQ7 | G9a H3K9 monomethylation, AlphaScreen, 2 h | Potency, µM (doses to about 102 µM), without a hit: top-dose activity, negative = inhibition, actives largely listed as inhibitors | 350,000 tested, 8.8% active; further: on the % scale 0 is the no-effect control and ±100 the full control effect; nearly all actives have a fitted effect of over 75% in size
Target sequence (Q96KQ7 913-1193 limits assumed): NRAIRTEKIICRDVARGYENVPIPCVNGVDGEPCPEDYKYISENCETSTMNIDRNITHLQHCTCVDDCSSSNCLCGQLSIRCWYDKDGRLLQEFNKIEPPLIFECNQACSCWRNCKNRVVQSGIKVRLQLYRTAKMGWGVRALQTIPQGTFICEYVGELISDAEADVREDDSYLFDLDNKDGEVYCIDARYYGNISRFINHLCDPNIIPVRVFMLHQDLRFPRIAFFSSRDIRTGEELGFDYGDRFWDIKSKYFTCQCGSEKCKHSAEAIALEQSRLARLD
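Step 1: enzyme (final 20 nM) with compound, 15 min RT. Step 2: substrate peptide 500 nM and SAM 20 uM, 2 h RT. Step 3: anti-H3K9me1 antibody and AlphaScreen beads, 10 min, then plate read.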
VDR inhibitor: inhibitors of human vitamin D receptor; P11473; VDR-SRC2-3 peptide fluorescence polarization, 2 h; Potency, µM, inactives show max response, negative = inhibition, hits mostly inhibitors; 400,000 tested, 0.93% active; further: on the % scale 0 is the no-effect control and ±100 the full control effect
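Reagent solutions, kept cold and dark, are dispensed first; compounds are then pinned in at 23 nl, plates briefly spun, and incubated 2 h at ambient temperature. Inhibition of VDR–SRC2-3 peptide binding is read by fluorescence polarization.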
* hit, by the source's call; ? = inconclusive; nt = not tested or not shown; ! = not confirmed by another sample; [ ] = dose if it differs, or a comment. Only a selection was taken, and hits are over-represented in it overall. The call rests on the fitted dose curve; in most records, active means well fitted curve in the direction sought with a large enough effect; inconclusive means small, poorly fitted or top-dose-only effect, or another doubt; inactive means no such curve, though single readings can be large; an effect the other way counts as inactive or inconclusive. Potency means the concentration at half of the fitted maximal effect.

SMILES	Sfp inh	Glioma ERSR ind	ALOX12 inh	G9a block	VDR inhibitor
Cc1ccc(N(Cc2ccccc2)C(=O)c2ccc(F)c(S(=O)(=O)N3CCOCC3)c2)cc1	nt	1%	-4%	45µM*	-14%
O=C1/C(=C\c2ccc(O)c(O)c2)C(c2ccccc2)=NN1c1ccccc1	50µM*	-3%	?	4µM*	-24%
COC(=O)[C@H](CC(C)C)N(CCc1cn(CC2CCCCC2)nn1)S(=O)(=O)c1ccc(F)cc1Br	nt	nt	28%	nt	nt
NCCCC[C@@H]1NC(=O)c2cc([N+](=O)[O-])cc(I)c2SC[C@@H](C(=O)NCC(N)=O)NC(=O)CNC1=O	26%	-2%	nt	32µM*	4%
CC(C)CCN1C(=O)c2ccc(C(=O)Nc3cc(C(=O)O)cc(C(=O)O)c3)cc2C1=O	11%	0%	0%	-1%	-7%
O=C(O)Cn1cnc2c(=S)nc[nH]c21	8.9µM*	-5%	?	nt	-11%
COC(=O)COc1ccc2c(-c3ccc(OC)cc3)cc(=O)oc2c1	12%	25µM*	32%	-3%[59 µM]	-5%
O=C1CCN(S(=O)(=O)c2ccccc2)C2CCCCC12 (stereo not given)	11%	-3%	0%	-28%	-20%
O=C(Nc1ccc(N2CCCC2)cc1)c1ccccc1F	?	-2%	-13%	1.8µM*	7%
Cc1ccc(CNC(=O)C2Cn3cccc3C(=O)N2C)o1 (stereo not given)	nt	nt	10%	nt	nt
COc1ccc(C2NC(=S)N(c3ccccc3)C(C)=C2C(=O)Nc2ccccc2)cc1 (stereo not given)	89µM*	-1%	?	?	11%
COc1cccc(NC(=O)Nc2ccc3c(c2)OCO3)c1	-1%	9%	4%	7%	-12%
Cc1onc(-c2c(Cl)cccc2Cl)c1C(=O)NC(=S)Nc1sc2c(c1C(N)=O)CCC(C)C2 (stereo not given)	-8%	-3%	-20%	45µM*	-19%
Cc1cc2c(cc1C)[n+](C)cn2CC(O)COCc1ccccc1 (stereo not given)	-3%	0%	?	5.6µM*	2%
NC1(C(=O)O)CCC1	?	-2%	1.4µM*!	nt	4%
CCCCCCNc1nc2c(c(=O)[nH]c(=O)n2C)n1CCCc1ccccc1	nt	nt	-8%	nt	nt
c1ccc(NC(c2ccccc2)c2ccncc2)cc1 (stereo not given)	5%	0%	?	32µM*	-5%
CN1C(=O)CS/C1=N\NC(=O)COc1cccc2cccnc12	1%	-2%	-7%	3.5µM*	-6%
NS(=O)(=O)c1ccc(NC(=O)COC(=O)CCc2nc3ccccc3c(=O)[nH]2)cc1	nt	-4%	7%	?	-22%
Cc1cc(C)c(NC(=O)C2=CCN(S(=O)(=O)c3ccc(F)cc3)CC2)c(C)c1	-3%	-6%	2%	?	-4%
CCOc1ccccc1N1CCN(c2ncnc3scc(-c4ccc(OC)cc4)c23)CC1	-6%	-5%	209%	nt	14%
NC(=O)CCC[C@H]1NC[C@@H]2C[C@H]1CN(Cc1ccccc1)C2	nt	nt	13%	nt	nt
O=C(/C=C(\Nc1cccc(Cl)c1)c1ccccc1)c1ccccc1	nt	nt	9%	nt	nt
CCCCCn1c(SCc2ccccc2Cl)nc2c1c(=O)[nH]c(=O)n2C	nt	nt	32%	nt	nt
Cc1cccc(C(=O)NN2C(=O)C3C(c4ccccc4)C=CC(c4ccccc4)C3C2=O)c1 (stereo not given)	40%	-1%	-19%	41%	1%
SMILES	Sfp inh	Glioma ERSR ind	ALOX12 inh	G9a block	VDR inhibitor
CCOC(=O)C(NC(=O)c1ccccc1Cl)(Nc1ccc(C(F)(F)F)cc1)C(F)(F)F (stereo not given)	17%	-1%	11%	16%[59 µM]	-2%
Cc1cccc(NC(=O)CN(C)C(=O)Cc2cccc(C(F)(F)F)c2)c1C	nt	nt	-8%	nt	nt
Cc1cc(C(=O)OCC(=O)NC2(C#N)CCCCC2)c2ccccc2n1	nt	nt	-3%	nt	nt
C[C@H](NC(=O)[C@@H]1Cc2ccccc2CN1)C(=O)NC[C@H]1CC[C@H](C(=O)O)CC1	-3%	1%	?	15%	-15%
CC(=O)/C=C/c1ccc(C)o1	40µM*	-1%	-5%	?	-18%
O=C(NCCOCCO)C(=O)Nc1c2c(nn1-c1ccc(F)cc1)CSC2	nt	-2%	0%	13µM*	27%
Cc1ccc(-c2nc3cnccn3c2Nc2ccc3c(c2)OCCO3)o1	35µM*	7%	-16%	10µM*	-1%

Assay outcomes: PubChem, National Center for Advancing Translational Sciences (NCATS)
